Growth inhibition data for eight molecules are collected here from PubChem BioAssay (NCI).

Several values for one entry are separate records, joined by “and”; a condition that tells them apart may be missing. Equal entries are not always repeated. This is part of a sample that, as a whole, favours compounds with a hit. Of some 79,000 tested, about 15% had one in any assay. The source holds several records for some structures; these can differ, active in one and inactive in another. Activity calls are given as the source filed them. Cut-off read from the data, not from the text of the source: active = growth inhibition above about 70%; inactive = the rest.

The nature of experiment [1]: NCI Yeast Anticancer Drug Screen. Data for the rad50 strain (AID 155).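 Note: 0% = growth of vehicle-only cultures of the same strain.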 As to conditions: S. cerevisiae rad50 strain growth inhibition, stronger effect = higher value. In a few lines: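 Readout: growth inhibition relative to vehicle-treated cultures. Compound exposure was carried out in a genetically defined yeast strain deficient in DNA damage repair.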
A short description of experiment [2]: NCI Yeast Anticancer Drug Screen. Data for the mec2-1 strain (AID 157). The following applies: S. cerevisiae mec2-1 strain, stronger effect = higher value. In a few lines: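 Each compound was tested on mec2-1 yeast, a strain altered in DNA damage repair or cell cycle control. Growth inhibition is reported relative to vehicle.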
Experiment [3] in a line: NCI Yeast Anticancer Drug Screen. Data for the sgs1 mgt1 strain (AID 161).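 Note: 0% = growth of cultures given vehicle only.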 The following applies: S. cerevisiae sgs1 mgt1 strain, stronger effect = higher value. In short, it runs like this:
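Mutant yeast exposed to compound; growth scored against vehicle-only wells.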

Experiment [4] is described as follows: NCI Yeast Anticancer Drug Screen. Data for the cln2 rad14 strain (AID 165).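 Note: 0% = growth equal to vehicle treated cultures.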 The following applies: S. cerevisiae cln2 rad14 strain, stronger effect = higher value. In short, it runs like this: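 Test compounds were added to cln2 rad14 yeast cultures; inhibition of growth was then determined by comparison with vehicle treatment.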
Experiment [5] in a line: NCI Yeast Anticancer Drug Screen. Data for the bub3 strain (AID 167). As to conditions: S. cerevisiae bub3 mutant strain, stronger effect = higher value. In a few lines:
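Readout: yeast growth inhibition, expressed relative to vehicle-only wells. The test organism is a mutant strain from a panel with lesions in DNA repair or checkpoint genes.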

Experiment [6] in a line: NCI Yeast Anticancer Drug Screen. Data for the mlh1 rad18 strain (AID 175). The following applies: S. cerevisiae mlh1 rad18 strain growth inhibition, stronger effect = higher value. In a few lines: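 Inhibition values reflect reduced growth of mutant yeast versus vehicle-treated controls following compound exposure; the mutations affect DNA damage repair.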
The mark [7] stands for this setting: at 5.0 µM (retest, dose inferred, filed as 0.5).
The mark [8] stands for this setting: at 50.0 µM (retest, dose inferred, filed as 5.0).

Regarding `CCC[CH2][Sn]([CH2]CCC)([O]C(=O)C(N)CSC)[O]C(=O)C(N)CSC` (centres undefined), the growth inhibition is 7% (inactive) in experiment [1] (setting [7]); 7% (inactive) in experiment [1] (setting [8]); 90% (active) in experiment [1] (at 50.0 µM); 10% (inactive) in experiment [2] (setting [7]); 10% (inactive) in experiment [2] (setting [8]); 89.3% (active) in experiment [2] (at 50.0 µM). Besides, the growth inhibition in experiment [3] (setting [7]) is -5% (inactive); in experiment [3] (setting [8]) it was -5% (inactive); in experiment [3] (at 50.0 µM), 86.2% (active); in experiment [4] (setting [7]), 1% (inactive); in experiment [4] (setting [8]), 1% (inactive); in experiment [4] (at 50.0 µM), 52.9% (inactive). In addition, the growth inhibition was -4% (inactive) in experiment [5] (setting [7]); -4% (inactive) in experiment [5] (setting [8]); 88.8% (active) in experiment [5] (at 50.0 µM); -18% (inactive) in experiment [6] (setting [7]); -18% (inactive) in experiment [6] (setting [8]); 83.1% (active) in experiment [6] (at 50.0 µM).

With `O=[N+]([O-])c1csc([N+](=O)[O-])c1`, the growth inhibition was 99% (active) in experiment [1] (setting [7]); 99% (active) in experiment [1] (setting [8]); 99.3% (active) in experiment [1] (at 50.0 µM); 97% (active) in experiment [2] (setting [7]); 99% (active) in experiment [2] (setting [8]); 99.7% (active) in experiment [2] (at 50.0 µM). Also, the growth inhibition in experiment [3] (setting [7]) was 95% (active); in experiment [3] (setting [8]) it was 99% (active); in experiment [3] (at 50.0 µM), 99.5% (active); in experiment [4] (setting [7]), 75% (active); in experiment [4] (setting [8]) it was 99% (active); in experiment [4] (at 50.0 µM), 98.8% (active). Further, the growth inhibition in experiment [5] (setting [7]) was 89% (active); in experiment [5] (setting [8]) it was 99% (active); in experiment [5] (at 50.0 µM), 99.2% (active); in experiment [6] (setting [7]) it was 99% (active); in experiment [6] (setting [8]) it was 99% (active); in experiment [6] (at 50.0 µM), 99.3% (active).

For the molecule `CCC[CH2][Sn]1([CH2]CCC)[O]C(=O)c2cc(C)ccc2[O]1`, the growth inhibition is 82% (active) in experiment [1] (setting [7]); 97% (active) in experiment [1] (setting [8]); 88.8% (active) in experiment [1] (at 50.0 µM); 89% (active) in experiment [2] (setting [7]); 98% (active) in experiment [2] (setting [8]); 90.8% (active) in experiment [2] (at 50.0 µM). The growth inhibition in experiment [3] (setting [7]) was 86% (active); in experiment [3] (setting [8]) it was 98% (active); in experiment [3] (at 50.0 µM), 91.5% (active); in experiment [4] (setting [7]), 71% (active); in experiment [4] (setting [8]), 97% (active); in experiment [4] (at 50.0 µM), 89.3% (active). Besides, the growth inhibition is 91% (active) in experiment [5] (setting [7]); 98% (active) in experiment [5] (setting [8]); 90.6% (active) in experiment [5] (at 50.0 µM); 91% (active) in experiment [6] (setting [7]); 98% (active) in experiment [6] (setting [8]); 89% (active) in experiment [6] (at 50.0 µM).

In the case of `ClCCCCCl`, the growth inhibition in experiment [1] (setting [7]) is 13% (inactive); in experiment [1] (setting [8]), -2% (inactive); in experiment [1] (at 50.0 µM) it was 32.2% (inactive); in experiment [2] (setting [7]) it was -4% (inactive); in experiment [2] (setting [8]), -2% (inactive); in experiment [2] (at 50.0 µM), 16.8% (inactive). In addition, the growth inhibition in experiment [3] (setting [7]) is 5% (inactive); in experiment [3] (setting [8]), -5% (inactive); in experiment [3] (at 50.0 µM), -18.9% (inactive); in experiment [4] (setting [7]) it was 5% (inactive); in experiment [4] (setting [8]), -6% (inactive); in experiment [4] (at 50.0 µM), 41% (inactive). In addition, the growth inhibition in experiment [5] (setting [7]) was 4% (inactive); in experiment [5] (setting [8]), 0% (inactive); in experiment [5] (at 50.0 µM), -17.6% (inactive); in experiment [6] (setting [7]) it was 4% (inactive); in experiment [6] (setting [8]), -1% (inactive); in experiment [6] (at 50.0 µM), 26.6% (inactive).

For `O=C(O)C(O)(c1ccccc1)C1(O)CCCCC1` (centres undefined), the growth inhibition in experiment [1] (setting [7]) is -147% (inactive); in experiment [1] (setting [8]) it was -173% (inactive); in experiment [1] (at 50.0 µM), 1.7% (inactive); in experiment [2] (setting [7]), -47% (inactive); in experiment [2] (setting [8]), -54% (inactive); in experiment [2] (at 50.0 µM), 7.95% (inactive). In addition, the growth inhibition is -53% (inactive) in experiment [3] (setting [7]); -64% (inactive) in experiment [3] (setting [8]); 17.2% (inactive) in experiment [3] (at 50.0 µM); -54% (inactive) in experiment [4] (setting [7]); -61% (inactive) in experiment [4] (setting [8]); 3.15% (inactive) in experiment [4] (at 50.0 µM). The growth inhibition in experiment [5] (setting [7]) was -64% (inactive); in experiment [5] (setting [8]) it was -83% (inactive); in experiment [5] (at 50.0 µM), -3.65% (inactive); in experiment [6] (setting [7]), -114% (inactive); in experiment [6] (setting [8]) it was -127% (inactive); in experiment [6] (at 50.0 µM), 50.3% (inactive).

As to `C(CCC[Te][Te]CCCCCCOC1CCCCO1)CCOC1CCCCO1` (centres undefined), the growth inhibition was 6% (inactive) in experiment [1] (setting [7]); 39% (inactive) in experiment [1] (setting [8]); 84.5% (active) in experiment [1] (at 50.0 µM); 3% (inactive) in experiment [2] (setting [7]); 17% (inactive) in experiment [2] (setting [8]); 48.5% (inactive) in experiment [2] (at 50.0 µM). In addition, the growth inhibition in experiment [3] (setting [7]) was 7% (inactive); in experiment [3] (setting [8]) it was 19% (inactive); in experiment [3] (at 50.0 µM), 67.7% (inactive); in experiment [4] (setting [7]), 3% (inactive); in experiment [4] (setting [8]), 29% (inactive); in experiment [4] (at 50.0 µM) it was 62.4% (inactive). Besides, the growth inhibition in experiment [5] (setting [7]) was 0% (inactive); in experiment [5] (setting [8]) it was 30% (inactive); in experiment [5] (at 50.0 µM), 68.7% (inactive); in experiment [6] (setting [7]), 2% (inactive); in experiment [6] (setting [8]), 30% (inactive); in experiment [6] (at 50.0 µM), 90% (active).

Consider `C=CCCCCCCCCC(=O)O` (tested in a mixture with another compound), for which the growth inhibition was -3% (inactive) in experiment [1] (setting [7]); 12% (inactive) in experiment [1] (setting [8]); 23.1% (inactive) in experiment [1] (at 50.0 µM); -3% (inactive) in experiment [2] (setting [7]); 8% (inactive) in experiment [2] (setting [8]); 63.3% (inactive) in experiment [2] (at 50.0 µM). Also, the growth inhibition was -9% (inactive) in experiment [3] (setting [7]); 27% (inactive) in experiment [3] (setting [8]); 53% (inactive) in experiment [3] (at 50.0 µM); 6% (inactive) in experiment [4] (setting [7]); 72% (active) in experiment [4] (setting [8]); 96.8% (active) in experiment [4] (at 50.0 µM). Besides, the growth inhibition is -7% (inactive) in experiment [5] (setting [7]); 7% (inactive) in experiment [5] (setting [8]); 40.4% (inactive) in experiment [5] (at 50.0 µM); -7% (inactive) in experiment [6] (setting [7]); 48% (inactive) in experiment [6] (setting [8]); 83% (active) in experiment [6] (at 50.0 µM).

On to `N#CC(C#N)=Cc1cccc([N+](=O)[O-])c1`, for which the growth inhibition in experiment [1] (setting [7]) is 42% (inactive); in experiment [1] (setting [8]), 89% (active); in experiment [1] (at 50.0 µM), -15.1% (inactive) and 98.2% (active); in experiment [2] (setting [7]), 29% (inactive); in experiment [2] (setting [8]), 92% (active); in experiment [2] (at 50.0 µM) it was -11.1% (inactive) and 90.8% (active). The growth inhibition is 13% (inactive) in experiment [3] (setting [7]); 84% (active) in experiment [3] (setting [8]); -24.4% (inactive) and 99.2% (active) in experiment [3] (at 50.0 µM); 1% (inactive) in experiment [4] (setting [7]); 28% (inactive) in experiment [4] (setting [8]); -4.8% (inactive) and 93.7% (active) in experiment [4] (at 50.0 µM). Also, the growth inhibition in experiment [5] (setting [7]) is 9% (inactive); in experiment [5] (setting [8]) it was 76% (active); in experiment [5] (at 50.0 µM), -8.45% (inactive) and 99.5% (active); in experiment [6] (setting [7]), 33% (inactive); in experiment [6] (setting [8]), 92% (active); in experiment [6] (at 50.0 µM), -27.9% (inactive) and 97.8% (active).
